D2 ag-1 – agonists of human D2 dopamine receptor | activation, % at 2 µM | 340,000 compounds, 0.53% hits | HEK293 T-REx D2 cells, calcium flux agonist mode;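 active means activation over 3 SD above normal in the single-dose calcium agonist read, cut at about 30% in these data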
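Tetracycline-induced HEK293 Trex cells with D2 receptor force-coupled to calcium signaling, plated overnight at 30 C and loaded with no-wash calcium dye. Calcium flux read kinetically for 180 s after compound addition; responses flag agonists.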
D2 PAM-1 – potentiates the human D2 dopamine receptor allosterically; DiscoveRx D2 beta-arrestin cells, luminescence, 90 min; 100% = 57 uM dopamine signal; P14416; 360,000 compounds, 0.23% hits; potentiation, % (no concentration beside the values); in the data active means potentiation above about 50%; inconclusive means mostly about 30% to 49%
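D2 cells co-treated with compound plus 50 nM dopamine (EC20) for 90 min at 37 deg C to detect potentiation. Beta-arrestin recruitment was read as enzyme-fragment luminescence after 1 h at ambient temperature. Full response was set by 57 uM dopamine.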
D2 antag – D2 dopamine receptor (human) antagonism; inhibition, % at 10 µM; P14416; HEK293 TREx D2 cells, calcium flux, dopamine EC80; 340,000 compounds, 2% hits; in the data active means inhibition above about 30%; inactive means below that, where a call was filed
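Measurement of antagonist activity uses fluorescent calcium dye in inducible HEK293 T-REx D2 cells: 10 s baseline, compound addition with 180 s read, EC80 dopamine addition with a further 180 s read.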
D2 PAM-2 – positive allosteric modulators of human D2 dopamine receptor; P14416; HEK293 T-REx D2, calcium flux, EC20 dopamine potentiation; potentiation, % at 10 µM; 340,000 compounds, 0.34% hits;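 active means potentiation over 3 SD above the plate norm, cut at about 30% in these data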
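Cells plated with tetracycline inducer and held overnight at 30 C; calcium dye loaded 30–90 min at room temperature; baseline taken, compound added and read 180 s; EC20 dopamine then added and read 180 s.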
D2 ag-2 – activates the human D2 dopamine receptor; P14416; DiscoveRx PathHunter D2 beta-arrestin, luminescence, 90 min; 100% = 57 uM dopamine signal; activation, % (concentration not given with the values); 360,000 compounds, 0.084% hits; in the data active means activation above about 40%; inconclusive means between about 15% and that limit
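Agonist mode: compounds alone added to overnight-plated D2 PathHunter cells for 90 min at 37 C, with 57 uM final dopamine (EC100) defining full response. Beta-arrestin recruitment detected by chemiluminescent reagent, read after 1 h at ambient temperature.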
D3 ag – confirmation of human D3 dopamine receptor agonists, beta-arrestin; DiscoveRx D3 beta-arrestin cells, luminescence, 90 min; AID 720506; shares compounds with D2 ag-1; 2,300 compounds, 4% hits; Potency, µM (titrated, usually from 76.9 µM), usual class: activators; further: nearly all actives have a fitted effect of over 70% in size
Target sequence (P35462 whole entry, looked up): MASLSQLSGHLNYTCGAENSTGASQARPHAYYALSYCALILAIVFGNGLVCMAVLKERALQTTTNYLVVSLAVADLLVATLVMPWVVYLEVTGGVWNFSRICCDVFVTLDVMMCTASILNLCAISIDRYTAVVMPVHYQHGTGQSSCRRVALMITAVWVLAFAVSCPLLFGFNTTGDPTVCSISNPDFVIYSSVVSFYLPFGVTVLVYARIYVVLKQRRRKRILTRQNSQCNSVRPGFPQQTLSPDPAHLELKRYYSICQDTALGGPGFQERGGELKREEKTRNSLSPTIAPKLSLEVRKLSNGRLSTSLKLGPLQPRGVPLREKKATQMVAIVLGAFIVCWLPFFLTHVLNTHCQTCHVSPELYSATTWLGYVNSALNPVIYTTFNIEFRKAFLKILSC
D2 ag-3 – D2 receptor agonism, beta-arrestin counterscreen; DiscoveRx PathHunter D2 beta-arrestin, luminescence, 90 min; response scale: percent relative to full dopamine signal; Potency, µM (doses to about 76.9 µM), actives largely listed as activators; 2,300 compounds, 5.9% hits; shares compounds with D2 ag-1; further: nearly all actives have a fitted effect of over 70% in size
A number is an active result; . = inactive; ? = inconclusive; / = no result shown. A selection: hits, their analogues and other compounds. The true share with any hit is near 2.4%. Unless noted, the call rests on the fitted dose curve; in most records, active means well fitted activation curve with a large enough effect; inconclusive means small, poorly fitted or top-dose-only effect; inactive means flat fitted curve, though single readings scatter.

SMILES | D2 ag-1 | D2 PAM-1 | D2 antag | D2 PAM-2 | D2 ag-2 | D3 ag | D2 ag-3
O=C(Nc1cccc(C(=O)N2CCOCC2)c1)c1ccc([N+](=O)[O-])cc1 | 39 | . | . | . | . | ? | .
Cc1cc(C)nc(/N=C(\N)Nc2cccc(OCc3ccccc3)c2)n1 | 76.6 | . | 62.7 | . | . | . | .
COc1cccc(COC(=O)C2CC(=O)N(Cc3ccccc3)C2)c1OC (stereo not drawn) | / | . | / | / | . | / | /
Cc1ccc(S(=O)(=O)Nc2cc3c(cc2N2CCOCC2)n(C)c(=O)n3C)c(C)c1 | / | / | / | . | / | / | /
O=C(COC(=O)Cc1c(Cl)cccc1Cl)Nc1ccc2[nH]c(=O)[nH]c2c1 | . | . | . | . | . | / | /
Cc1ccc(-c2csc(NC(=O)C[n+]3cc(-c4ccccc4)n4c3CCC4)n2)cc1 | 77 | . | 64 | . | . | . | .
COc1ccc(C(=O)Nc2ccc(Cl)c(Cl)c2)c(OC)n1 | . | . | . | . | . | / | /
COc1ccccc1CNC(=O)COC(=O)c1ccc(N2CCCC2=O)cc1 | . | . | . | . | . | . | .
Fc1ccc(F)c(CN2CCN(c3ncccn3)CC2)c1 | 64 | 64 | 79 | . | 78 | ? | 3.2µM
CCOc1cc(C)ccc1OCc1nnc(SCC(=O)c2cccc([N+](=O)[O-])c2)n1CC | . | . | . | . | . | / | /
COc1ccc(CC(=O)Nc2ccc(F)c(F)c2F)cc1S(=O)(=O)N1CCOCC1 | . | . | . | . | . | . | .
COC(=O)C1CCN(Cc2cc(=O)oc3cc(OC)ccc23)CC1 | 56 | . | . | . | . | ? | ?
CCCSCCCNC(=O)Cn1nc(CC)n2c(cc3c(OC)cccc32)c1=O | 40 | . | . | . | . | . | .
CCC(C(=O)N1CCN(Cc2ccc3c(c2)OCO3)CC1)n1c(=O)[nH]c2ccccc2c1=O (stereo not drawn) | 46.0 | . | . | . | . | . | .
COc1cccc(C(=O)O[C@H]2[C@H](C)NS(=O)(=O)[C@H]3C[C@@H]4C=C[C@]23O4)c1 | . | . | . | . | . | . | .
CCOC(=O)c1c(C)oc2c1c1c(c3ccccc32)OCN(CCCC(=O)O)C1 | . | . | . | . | . | / | /
Cc1cc(-c2cccs2)c2c(N)c(C(=O)c3ccc4c(c3)OCO4)sc2n1 | 41 | . | . | . | . | . | .
Cn1c(CCN2CCN(c3ccccn3)CC2)nc2cc(NC(=O)COc3ccccc3)ccc21 | . | . | 47 | . | . | ? | ?
Cc1cc(C(=O)OCC(=O)Nc2cc(S(=O)(=O)N(C)C)ccc2Cl)c2ccccc2n1 | . | . | . | . | . | / | /
COc1cccc2c1cc1c(=O)n(CC(=O)N3CCC(C)CC3)nc(C)n12 | / | . | / | . | ? | . | ?
Fc1ccccc1N1CCN(CC2CCCCC2)CC1 | . | . | 88.8 | . | . | . | .
COc1ccc(/C=N/NC(=O)c2cc(-c3ccccc3OC)nc3ccccc23)cc1COC(C)=O | . | . | . | . | . | / | /
O=C(NCc1ccccc1)c1cc(-c2cccs2)on1 | / | . | / | / | . | / | /
CCOC(=O)Cc1csc(NC(=O)c2cccc(OC)c2)n1 | . | . | . | . | . | / | /
O=C(Nc1ccc(C(F)(F)F)cc1[N+](=O)[O-])O[C@H]1[C@H](Cc2ccccc2)NS(=O)(=O)[C@H]2C[C@@H]3C=C[C@]12O3 | 44 | . | . | . | ? | . | .
SMILES | D2 ag-1 | D2 PAM-1 | D2 antag | D2 PAM-2 | D2 ag-2 | D3 ag | D2 ag-3
NC(=O)c1ccc(NC(=O)CN2CCN(C(=O)c3ccco3)CC2)cc1 | / | . | / | / | . | ? | ?
COc1ccc([C@@H]2CC(=O)[C@@H]3CN(S(=O)(=O)c4ccc(C)cc4)[C@H](c4ccccc4)C[C@@H]3N2S(=O)(=O)c2ccccc2)cc1 | / | . | / | / | . | / | /
O=C(c1ccco1)N1CCN(c2ccc(F)cc2)CC1 | . | . | . | . | . | / | /
O=C(NC(Nc1nc2ccc([N+](=O)[O-])cc2s1)(C(F)(F)F)C(F)(F)F)c1ccccc1Cl | . | . | . | . | . | / | /
CC(OC(=O)c1ccc(-n2cnnn2)cc1)C(=O)Nc1ccccc1F (stereo not drawn) | / | . | / | / | . | / | /
Fc1ccc(-n2cc(-c3ccccc3)c3c(NC4CCCCC4)ncnc32)cc1 | . | / | / | . | / | / | /
S=C(NCc1ccccn1)Nc1ccccc1 | . | . | . | . | . | . | .
Cc1nn(-c2ccccc2)c(C)c1/C=C/C(=O)OCC(=O)Nc1ncc(Cl)cc1Cl | . | . | . | . | . | / | /
COc1ccc(-c2ccc3c(c2)C2CC3CCN2)cc1 (stereo not drawn) | / | / | / | / | . | / | /
O=C1OC(N2CCN(C(=O)c3ccco3)CC2)c2ccccc21 (stereo not drawn) | / | . | / | / | . | . | .
Cc1ccc(NCc2nnc3n2CCCCC3)cc1Cl | / | / | / | . | / | / | /
OC(c1ccc(F)c(F)c1)c1nc(-c2ccc(Cl)cc2)cs1 (stereo not drawn) | / | . | / | / | . | / | /
COc1cc(OC)c2ccc(=O)oc2c1C(CCN1CCN(c2ccccc2)CC1)c1ccc(N(C)C)cc1 (stereo not drawn) | 53 | . | 62 | . | . | . | .
COCCn1c(CCC(=O)O)ccc1-c1cccs1 | . | . | . | . | . | / | /
Cc1ccc(N=C2NC(=O)CC(C(=O)Nc3cc(C(F)(F)F)ccc3Cl)S2)cc1 (stereo not drawn) | . | / | / | . | / | / | /
O=C1c2ccccc2NC(c2cccs2)N1NS(=O)(=O)c1ccccc1 (stereo not drawn) | . | . | . | . | . | / | /
Cc1cc(C(F)F)n2nc(C(=O)Nc3cc(C)on3)nc2n1 | . | . | . | . | . | . | .
CCn1c(COc2ccccc2C)nnc1SCC(=O)NCc1ccccc1 | . | . | . | . | . | / | /
O=C(c1ccccc1)N1CCCCC1CCN1CCCCC1 (stereo not drawn) | . | / | / | . | / | / | /
Cc1ccc2c(=O)cc(C(=O)Nc3sc4c(c3C(=O)NCc3cccnc3)CCCC4)oc2c1C | . | / | / | . | / | / | /
CCc1ccc(CNC(=O)C2CCCN(S(=O)(=O)c3ccc4c(ccn4C)c3)C2)cc1 (stereo not drawn) | . | / | / | . | / | / | /
CCN1CCc2c(sc(NC(=O)c3ccc(S(=O)(=O)N4CCCC(C)C4)cc3)c2C(=O)OC)C1 (stereo not drawn) | . | / | / | . | / | / | /
C/C(=N\NC(=O)c1nnn(-c2nonc2N)c1-c1ccc2c(c1)OCO2)c1cccs1 | 32 | . | 37 | . | . | . | .
COc1ccc2c(c1)CCC1C2=NN(/C(C)=C\C(C)=O)C1c1ccc(F)cc1 (stereo not drawn) | . | . | . | . | ? | / | /
FC(F)(F)c1ccc(Cl)c(NC2=NCCCCC2)c1 | 53 | . | . | . | . | . | .
CCCn1c(-c2cccc([N+](=O)[O-])c2)nc2c1c(=O)[nH]c(=O)n2Cc1ccccc1 | . | . | . | . | . | / | /
CSc1nn(CC(=O)Nc2ccc(C)cc2C)c(N)c1S(=O)(=O)c1ccc(Cl)cc1 | . | / | / | . | / | / | /
